In all, about 63,000 compounds went through this assay and about 1,100 (1.7%) were called active. No stated cut-off is given here; in the data, active means cytotoxicity above about 50%; inactive means the rest. The entries come from a sample that favours actives as a whole. Potency and affinity values are given separately.
Assay: cytotoxicity in HPDE-C7 cells, cell-based, fluorescence, HTS (AID 430);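 further: cells exposed to compound for 48 hours before viability readout; 0% = vehicle and 100% = reference cytotoxic drug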
Conditions: HPDE-C7 pancreatic duct cells viability, at 10 µM, stronger effect = higher value

Compound | cytotoxicity
CCCOc1ccc(C2c3c(oc4cc(C)c(C)cc4c3=O)C(=O)N2CCCN(C)C)cc1 (stereo not drawn) | -4.2% (inactive)
c1ccc(-c2csc(Nc3cccnc3)n2)nc1 | 3.7% (inactive)
O=c1[nH]c2ccccc2n1CCCOc1ccccc1 | 5% (inactive)
CN(c1ccc(C(=O)NCc2ccccc2)cc1)S(C)(=O)=O | -26.5% (inactive)
CCCCNC(=O)c1sc(=S)n2c1[nH]c(=O)c1ccccc12 | 70.3% (active)
CC(C)c1[nH]nc2c1C(C(C)C)C(C#N)=C(N)O2 (stereo not drawn) | -24.3% (inactive)
CCOC(=O)c1cn(CC)c2cc(N3CCCCC3)c(F)cc2c1=O | 3.7% (inactive)
Cc1ccc2cc3cc(C(=O)N4CCN(C(=O)c5ccco5)CC4)sc3nc2c1 | -0.9% (inactive)
[O-][n+]1onc2c1CCc1nnc(-c3ccccc3)cc1-2 | 5.5% (inactive)
Cn1c(Cn2nnc3ccccc32)nnc1SCC(=O)N1c2ccccc2CCc2ccccc21 | -18% (inactive)
COC(=O)c1c(C)n(-c2ccccc2)c2ccc(O)cc12 | 11.1% (inactive)
N#Cc1ccc(NC(=O)Nc2ccc(Cl)cc2)cc1 | 57.7% (active)
O=C(COC(=O)C1CCN(C(=O)c2ccc(Cl)cc2)CC1)c1ccco1 | 1.1% (inactive)
CCC(C)n1ncn(-c2ccc(N3CCN(c4ccc(OCC5COC(Cn6cncn6)(c6ccc(Cl)cc6Cl)O5)cc4)CC3)cc2)c1=O (stereo not drawn) | 65.7% (active)
CC(=NC1CCCC1)c1c(C)[nH]n(-c2nc3ccccc3s2)c1=O | -9.3% (inactive)
COc1ccc(S(=O)(=O)N2CCN(c3cccc(C)c3C)CC2)cc1 | 2% (inactive)
COC(=O)C1C(c2ccccc2)C(C(=O)N2CCOCC2)C1c1ccccc1 (stereo not drawn) | -2.2% (inactive)
Cc1cc(C)nc(-n2nc(C)cc2NC(=O)c2ccc(Br)o2)n1 | 25.7% (inactive)
O=C(c1ccc(Br)s1)N1CCN(Cc2ccc3c(c2)OCO3)CC1 | 11.8% (inactive)
CC[C@@H](C)[C@H](NC(=O)OC(C)(C)C)c1nnc(S(=O)(=O)Cc2cc(C)ccc2C)o1 | 58.1% (active)
COC(=O)c1cc(OC)c(OC)cc1N=CC1=C(O)CC(C)(C)CC1=O | 10.3% (inactive)
O=C(CSc1nnc(C23CC4CC(CC(C4)C2)C3)o1)Nc1ccc(N2CCOCC2)c(Cl)c1 | -10% (inactive)
Cc1cccc(OCC(O)Cn2c(-n3nc(C)cc3C)nc3c2c(=O)[nH]c(=O)n3C)c1 (stereo not drawn) | -2.9% (inactive)

Compound | cytotoxicity
O=C(COC(=O)C1COc2ccccc2O1)NC(=O)NC1CCCC1 (stereo not drawn) | -11.8% (inactive)
CCN(Cc1cc2cc(C)ccc2[nH]c1=O)C(=O)c1cccc(OC)c1 | 0.1% (inactive)
COC(=O)C1=C(C)N(c2ccc(Cl)c(Cl)c2)C(=O)C1 | 84.2% (active)
CCOC(=O)C1=C(N)N(c2ccccc2Oc2ccccc2)C(=O)C1 | 3.7% (inactive)
COC(=O)C1(C)NC(c2cccs2)C2C(=O)N(c3ccc(F)cc3)C(=O)C21 (stereo not drawn) | 3.3% (inactive)
c1ccc(-c2nc(-n3ccnc3)nc(-n3ccnc3)n2)cc1 | 20.1% (inactive)
Cc1ccc2nc(-c3ccccn3)cc(C(=O)N3CCN(c4ncccn4)CC3)c2c1 | 8.9% (inactive)
COc1ccc(CNc2nc3c(c(=O)n(Cc4ccc(Cl)cc4)c(=O)n3C)n2C)cc1 | 26.6% (inactive)
CCOC(=O)c1cn(CC)c2ccc(S(=O)(=O)N3CC(C)CC(C)C3)cc2c1=O (stereo not drawn) | -2% (inactive)
Fc1cccc(Cl)c1CSc1nnnn1-c1ccc2c(c1)OCO2 | 53.7% (active)
COCCOC(=O)c1[nH]c2c(c1C)C(=O)C(C(=O)OC)C(C)C2 (stereo not drawn) | -7.3% (inactive)
Cc1c(C(=O)OCC(C)C)[nH]c2c1C(=O)CC(c1ccco1)C2 (stereo not drawn) | 63.7% (active)
Cc1cccc2cc(C#N)c(SCC(=O)N3CC(=O)Nc4ccccc43)nc12 | 53.4% (active)
O=C(CSc1nc2ccccc2s1)Nc1ncccn1 | -3.2% (inactive)
O=C(CN1C(=O)CSC1=O)NCc1ccccc1 | 8.1% (inactive)
O=C(Nc1nnc(CC2=CCCCC2)s1)c1cccs1 | 0.5% (inactive)
CC(Sc1nnc(C2CCCCC2)n1N)C(=O)NCc1ccc2c(c1)OCO2 (stereo not drawn) | 0.2% (inactive)
CN1CCN(c2ncnc3c2[nH]c2ccc(F)cc23)CC1 | 6.4% (inactive)
O=C(CSCc1nc2ccccc2[nH]1)N1CCN(c2cccc(Cl)c2)CC1 | 7.4% (inactive)
O=C(CSc1nnc(-c2cc3ccccc3cc2O)n1Cc1ccco1)c1ccc(F)cc1 | -5.2% (inactive)
COC(=O)c1c(NC(C)=O)sc2c1CCCC2 | -2% (inactive)
N#CC1=C2SCC(O)(c3ccccc3)N2C(=O)CC1c1ccccc1 (stereo not drawn) | 70% (active)
N#Cc1c(NCCCO)nc(-c2ccccc2)c2c1CCCC2 | 38.6% (inactive)

Compound | cytotoxicity
CN(CCC#N)S(=O)(=O)c1ccc2c(c1)c(=O)n(C)c(=O)n2C | -12.5% (inactive)
Cc1cc(C)nc(SCc2nnc(SCc3ccccc3Cl)o2)n1 | -4.7% (inactive)
COCCCN1C(=O)c2[nH]nc(-c3ccccc3O)c2C1c1cccc(Cl)c1 (stereo not drawn) | 13.3% (inactive)
CN(C)c1ccc(S(=O)(=O)c2ccc(Cl)cc2)cc1 | 1% (inactive)
Clc1ccccc1-c1nnc2sc(-c3ccncc3)nn12 | -13.4% (inactive)
O=C(Oc1ccc(Br)cc1)C1CC(=O)N(c2ccc(F)cc2)C1 (stereo not drawn) | -2.4% (inactive)
CCCSc1ccc2nc(NC(=O)OC)[nH]c2c1 | 67.1% (active)
Cn1nnnc1Sc1ncnc2scc(-c3ccccc3)c12 | 2.6% (inactive)
c1ccc(-c2nc(NC3CC3)nc(-n3ccnc3)n2)cc1 | 9.6% (inactive)
O=C(Nc1ccccc1)OCCOc1ccccc1 | -17.6% (inactive)
Cc1csc2nc(CCNS(=O)(=O)c3ccc4c(c3)OCCO4)cn12 | 3.5% (inactive)
CCNc1c2c3c(cccc3n(C)c1=O)C(=O)c1ccccc1-2 | 53.8% (active)
CSc1nc(C2CC2)cc(-c2cccs2)c1C#N | 63.4% (active)
OC(CCN1CCCC1)(c1ccccc1)C1CCCCC1 (stereo not drawn) | 8.5% (inactive)
O=C(CN1CCN(c2ccccn2)CC1)Nc1ccc(OCc2ccccc2)cc1 | 3.7% (inactive)
O=S(=O)(c1ccc2ccccc2c1)N1CCCCC1 | -5.5% (inactive)
CCN1CCN(C(=O)C2CCN(Cc3nc(-c4cccc(Cl)c4)oc3C)CC2)CC1 | 9.2% (inactive)
Cn1c(CNc2ccccc2)nc2ccccc21 | -11.4% (inactive)
Cc1csc(NC(=O)CSc2ncnc3c2cnn3-c2ccccc2Cl)n1 | 19.7% (inactive)
COc1ccc(OC)c(NC(=O)c2nnn(Cc3ccc(Br)cc3F)c2N)c1 | 18.8% (inactive)
COc1ccc(C(=O)NCC(C)CN(C)C)cc1 (stereo not drawn) | -2.3% (inactive)
Cc1noc(C(=O)Nc2ccc3c(c2)OCO3)c1Cl | 19.1% (inactive)

Source: PubChem BioAssay AID430 (Sanford-Burnham Center for Chemical Genomics, 2006)
